{"source": "the supplement of paper PMC12350171", "note": "Where a name gives a salt, the structure may show the parent alone.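 Wherever growth AUC normalised to DMSO control (median) is given: active when median AUC fell below 0.1.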"}
{"tested_on": "Yersinia pseudotuberculosis", "test": "growth AUC normalised to DMSO control (fraction of control); higher = less growth inhibition, active = hit call of the paper", "details": "20 µM", "how_it_was_run": "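Hemin and NAD were added to the medium for Haemophilus parainfluenzae. All pathogens, after two anaerobic passages, were inoculated at a starting OD578 of 0.01 into pre-reduced mGAM plates with 20 μM compound and 1% DMSO under breathable seals, and OD578 was read hourly for 24 h in three biological replicates. AUC of each growth curve was obtained with the trapezoidal rule up to the exponential-to-stationary transition and normalised to DMSO controls from the same plate.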"}
{"smiles": "CN1CCC[C@@H]1CCO[C@](C)(c1ccccc1)c1ccc(Cl)cc1", "note": "[Clemastine fumarate]", "growth AUC normalised to DMSO control": "1.02 (inactive)"}
{"smiles": "CN(C)CCOC(C)(c1ccccc1)c1ccccn1", "note": "(centres undefined) [Doxylamine succinate]", "growth AUC normalised to DMSO control": "0.996 (inactive)"}
{"smiles": "CC(=O)N(O)CCCCCNC(=O)CCC(=O)N(O)CCCCCNC(=O)CCC(=O)N(O)CCCCCN", "note": "[Deferoxamine mesylate]", "growth AUC normalised to DMSO control": "1 (inactive)"}
{"smiles": "C[C@]12CCC(=O)C=C1CC[C@@H]1[C@@H]2[C@@H](O)C[C@@]2(C)[C@H]1CC[C@]2(O)C(=O)CO", "note": "[Hydrocortisone]", "growth AUC normalised to DMSO control": "1.01 (inactive)"}
{"smiles": "CN(C)CC/C=C1\\c2ccccc2CSc2ccccc21", "note": "[Dosulepin hydrochloride]", "growth AUC normalised to DMSO control": "0.998 (inactive)"}
{"smiles": "CN1CCN(CCCN2c3ccccc3Sc3ccc(S(=O)(=O)N(C)C)cc32)CC1", "note": "[Thioproperazine dimesylate]", "growth AUC normalised to DMSO control": "1 (inactive)"}
{"smiles": "CO[C@H]1C[C@H](O[C@H]2[C@H](C)[C@@H](O[C@@H]3O[C@H](C)C[C@H](N(C)C)[C@H]3OC(C)=O)[C@@H](C)C[C@@]3(CO3)C(=O)[C@H](C)[C@@H](OC(C)=O)[C@@H](C)[C@@H](C)OC(=O)[C@@H]2C)O[C@@H](C)[C@@H]1OC(C)=O", "note": "[Troleandomycin]", "growth AUC normalised to DMSO control": "0.999 (inactive)"}
{"smiles": "Cc1cnc(C(=O)O)c[n+]1[O-]", "note": "[Acipimox]", "growth AUC normalised to DMSO control": "0.969 (inactive)"}
{"smiles": "COc1ccc(-c2cc(=O)c3c(O)cc(O[C@@H]4O[C@H](CO[C@@H]5O[C@@H](C)[C@H](O)[C@@H](O)[C@H]5O)[C@@H](O)[C@H](O)[C@H]4O)cc3o2)cc1O", "note": "[Diosmin]", "growth AUC normalised to DMSO control": "0.975 (inactive)"}
{"tested_on": "P. vulgatus RND KO", "test": "growth AUC normalised to DMSO control (median) (fraction of control); higher = less growth inhibition, active = hit call of the paper", "details": "20 µM", "how_it_was_run": "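Area under the growth curve, calculated by the trapezoidal rule up to entry into stationary phase, was normalised to vehicle wells on the same plate. Strains had been passaged twice overnight without oxygen and then grown in mGAM in 96-well plates from OD578 0.01, each with an approved-drug library compound at 20 μM in 1% DMSO. OD578 was read hourly over 24 h in an anaerobic incubator, and the median of three biological replicates is given.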"}
{"smiles": "Cc1ccc(-c2cc(C(F)(F)F)nn2-c2ccc(S(N)(=O)=O)cc2)cc1", "note": "[Celecoxib]", "growth AUC normalised to DMSO control": "0.728 (inactive)"}
{"smiles": "CCCN(CCC)C(=O)C(CCC(=O)O)NC(=O)c1ccccc1", "note": "(centres undefined) [Proglumide]", "growth AUC normalised to DMSO control": "1.02 (inactive)"}
{"smiles": "Clc1ccc(C(c2ccccc2Cl)C(Cl)Cl)cc1", "note": "(centres undefined) [Mitotane]", "growth AUC normalised to DMSO control": "0.97 (inactive)"}
{"smiles": "CCc1c(C)[nH]c2c1C(=O)C(CN1CCOCC1)CC2", "note": "(centres undefined) [Molindone hydrochloride]", "growth AUC normalised to DMSO control": "1.03 (inactive)"}
{"smiles": "OC(CCN1CCCCC1)(c1ccccc1)C1CC2C=CC1C2", "note": "(centres undefined) [Biperiden hydrochloride]", "growth AUC normalised to DMSO control": "0.994 (inactive)"}
{"smiles": "CC(COc1ccccc1)N(CCCl)Cc1ccccc1", "note": "(centres undefined) [Phenoxybenzamine hydrochloride]", "growth AUC normalised to DMSO control": "1.02 (inactive)"}
{"smiles": "Nc1ccc(/N=N/c2ccccc2)c(N)n1", "note": "[Phenazopyridine hydrochloride]", "growth AUC normalised to DMSO control": "1.03 (inactive)"}
{"smiles": "N=C(N)NS(=O)(=O)c1ccc(N)cc1", "note": "[Sulfaguanidine]", "growth AUC normalised to DMSO control": "1.06 (inactive)"}
{"smiles": "COc1ccc(/C=C/C(=O)Nc2ccccc2C(=O)O)cc1OC", "note": "[Tranilast]", "growth AUC normalised to DMSO control": "0.999 (inactive)"}
{"smiles": "C=C1/C(=C\\C=C2/CCC[C@]3(C)[C@@H]([C@H](C)/C=C/[C@@H](O)C4CC4)CC[C@@H]23)C[C@@H](O)C[C@@H]1O", "note": "[Calcipotriene]", "growth AUC normalised to DMSO control": "0.931 (inactive)"}
{"smiles": "C[N+](C)(CCOc1ccccc1)Cc1ccccc1.O=C([O-])c1cc2ccccc2cc1O", "note": "[Bephenium hydroxynaphthoate]", "growth AUC normalised to DMSO control": "0.998 (inactive)"}
{"smiles": "COc1c(N2C[C@@H]3CCCN[C@@H]3C2)c(F)cc2c(=O)c(C(=O)O)cn(C3CC3)c12", "note": "[Moxifloxacin]", "growth AUC normalised to DMSO control": "0.017 (active)"}
{"smiles": "C[N+](C)(C)CCOC(N)=O", "note": "[Carbachol chloride]", "growth AUC normalised to DMSO control": "1.09 (inactive)"}
{"smiles": "COCCOC(=O)C1=C(C)NC(C)=C(C(=O)OC/C=C/c2ccccc2)C1c1cccc([N+](=O)[O-])c1", "note": "(centres undefined) [Cilnidipine]", "growth AUC normalised to DMSO control": "0.989 (inactive)"}
{"smiles": "CCc1cc(C(N)=S)ccn1", "note": "[Ethionamide]", "growth AUC normalised to DMSO control": "1 (inactive)"}
{"smiles": "CCOC(=O)n1ccn(C)c1=S", "note": "[Carbimazole]", "growth AUC normalised to DMSO control": "0.993 (inactive)"}
{"smiles": "CN(C)CCC[C@@]1(c2ccc(F)cc2)OCc2cc(C#N)ccc21", "note": "[Escitalopram oxalate]", "growth AUC normalised to DMSO control": "1.01 (inactive)"}
{"smiles": "COc1ccc2[nH]c([S+]([O-])Cc3ncc(C)c(OC)c3C)nc2n1", "note": "(centres undefined) [Tenatoprazole]", "growth AUC normalised to DMSO control": "1.03 (inactive)"}
{"smiles": "CC1CCc2cc(F)cc3c(=O)c(C(=O)O)cn1c23", "note": "(centres undefined) [Flumequine]", "growth AUC normalised to DMSO control": "0.801 (inactive)"}
{"smiles": "CCn1cc(C(=O)O)c(=O)c2cc(F)c(N3CCNCC3)cc21", "note": "[Norfloxacin]", "growth AUC normalised to DMSO control": "0.922 (inactive)"}
{"smiles": "Nc1ccc(S(=O)(=O)c2ccc(N)cc2)cc1", "note": "[Dapsone]", "growth AUC normalised to DMSO control": "1.01 (inactive)"}
{"smiles": "CC(C)(C)NCC(O)COc1cccc2c1CC(O)C(O)C2", "note": "(centres undefined) [Nadolol]", "growth AUC normalised to DMSO control": "1.02 (inactive)"}
{"smiles": "COc1c2occc2c(OC)c2c(=O)cc(C)oc12", "note": "[Khellin]", "growth AUC normalised to DMSO control": "1 (inactive)"}
{"smiles": "COc1cc(C(=O)NS(=O)(=O)c2ccccc2C)ccc1Cc1cn(C)c2ccc(NC(=O)OC3CCCC3)cc12", "note": "[Zafirlukast]", "growth AUC normalised to DMSO control": "0.84 (inactive)"}
{"smiles": "NS(=O)(=O)c1cc2c(cc1Cl)NCNS2(=O)=O", "note": "[Hydrochlorothiazide]", "growth AUC normalised to DMSO control": "0.981 (inactive)"}
{"smiles": "CC(=O)O[C@H]1C[C@@H]2CC[C@@H]3[C@H](CC[C@@]4(C)[C@H]3C[C@H]([N+]3(C)CCCCC3)[C@@H]4OC(C)=O)[C@@]2(C)C[C@@H]1N1CCCCC1", "note": "[Vecuronium bromide]", "growth AUC normalised to DMSO control": "0.955 (inactive)"}
{"smiles": "CC(=O)OCC(=O)[C@@]1(O)CC[C@H]2[C@@H]3CCC4=CC(=O)CC[C@]4(C)[C@@]3(F)[C@@H](O)C[C@@]21C", "note": "[Fludrocortisone acetate]", "growth AUC normalised to DMSO control": "1.02 (inactive)"}
{"smiles": "CC1(C)S[C@@H]2[C@H](NC(=O)[C@H](NC(=O)N3CCNC3=O)c3ccccc3)C(=O)N2[C@H]1C(=O)O", "note": "[Azlocillin sodium salt]", "growth AUC normalised to DMSO control": "0.0105 (active)"}
{"smiles": "C[C@@](Cc1ccc(O)c(O)c1)(NN)C(=O)O", "note": "[Carbidopa]", "growth AUC normalised to DMSO control": "0.99 (inactive)"}
{"smiles": "C[C@H]1O[C@H](O[C@H]2[C@H](O)[C@@H](O)[C@@H](O[C@@H]([C@H](O)[C@@H](O)C=O)[C@H](O)CO)O[C@@H]2CO)[C@H](O)[C@@H](O)[C@@H]1N[C@H]1C=C(CO)[C@@H](O)[C@H](O)[C@H]1O", "note": "[Acarbose]", "growth AUC normalised to DMSO control": "1.01 (inactive)"}
{"smiles": "O=C(O)CCC(=O)c1ccc(-c2ccccc2)cc1", "note": "[Fenbufen]", "growth AUC normalised to DMSO control": "1.01 (inactive)"}
{"smiles": "CN1CCC[C@@H]1CCO[C@](C)(c1ccccc1)c1ccc(Cl)cc1", "note": "[Clemastine fumarate]", "growth AUC normalised to DMSO control": "0.944 (inactive)"}
{"smiles": "CN(C)CCOC(C)(c1ccccc1)c1ccccn1", "note": "(centres undefined) [Doxylamine succinate]", "growth AUC normalised to DMSO control": "0.981 (inactive)"}
{"smiles": "CC(=O)N(O)CCCCCNC(=O)CCC(=O)N(O)CCCCCNC(=O)CCC(=O)N(O)CCCCCN", "note": "[Deferoxamine mesylate]", "growth AUC normalised to DMSO control": "1.04 (inactive)"}
{"smiles": "C[C@]12CCC(=O)C=C1CC[C@@H]1[C@@H]2[C@@H](O)C[C@@]2(C)[C@H]1CC[C@]2(O)C(=O)CO", "note": "[Hydrocortisone]", "growth AUC normalised to DMSO control": "0.98 (inactive)"}
{"smiles": "CN(C)CC/C=C1\\c2ccccc2CSc2ccccc21", "note": "[Dosulepin hydrochloride]", "growth AUC normalised to DMSO control": "1.03 (inactive)"}
{"smiles": "CN1CCN(CCCN2c3ccccc3Sc3ccc(S(=O)(=O)N(C)C)cc32)CC1", "note": "[Thioproperazine dimesylate]", "growth AUC normalised to DMSO control": "1.03 (inactive)"}
{"smiles": "CO[C@H]1C[C@H](O[C@H]2[C@H](C)[C@@H](O[C@@H]3O[C@H](C)C[C@H](N(C)C)[C@H]3OC(C)=O)[C@@H](C)C[C@@]3(CO3)C(=O)[C@H](C)[C@@H](OC(C)=O)[C@@H](C)[C@@H](C)OC(=O)[C@@H]2C)O[C@@H](C)[C@@H]1OC(C)=O", "note": "[Troleandomycin]", "growth AUC normalised to DMSO control": "0.0116 (active)"}
{"smiles": "Cc1cnc(C(=O)O)c[n+]1[O-]", "note": "[Acipimox]", "growth AUC normalised to DMSO control": "1 (inactive)"}
{"smiles": "COc1ccc(-c2cc(=O)c3c(O)cc(O[C@@H]4O[C@H](CO[C@@H]5O[C@@H](C)[C@H](O)[C@@H](O)[C@H]5O)[C@@H](O)[C@H](O)[C@H]4O)cc3o2)cc1O", "note": "[Diosmin]", "growth AUC normalised to DMSO control": "0.997 (inactive)"}
